Laboratory results published in PubChem BioAssay (EPA / NIEHS).
Several values for one entry are separate records, joined by “and”; a condition that tells them apart may be missing. Identical values can stand only once. Records with an inconclusive call do not appear. Where a structure was tested more than once in an assay, its records may differ in their call. Activity calls are given as the source filed them. The calls were made as follows, unless noted: active = hit-call score of the fitted dose curve at least 0.9, where 1 is the maximum; inconclusive = response in the unintended direction; inactive = score below 0.9.

Biological target: Peroxisome proliferator-activated receptor gamma (Homo sapiens) (UniProt P37231)
Sequence (P37231 whole entry, looked up): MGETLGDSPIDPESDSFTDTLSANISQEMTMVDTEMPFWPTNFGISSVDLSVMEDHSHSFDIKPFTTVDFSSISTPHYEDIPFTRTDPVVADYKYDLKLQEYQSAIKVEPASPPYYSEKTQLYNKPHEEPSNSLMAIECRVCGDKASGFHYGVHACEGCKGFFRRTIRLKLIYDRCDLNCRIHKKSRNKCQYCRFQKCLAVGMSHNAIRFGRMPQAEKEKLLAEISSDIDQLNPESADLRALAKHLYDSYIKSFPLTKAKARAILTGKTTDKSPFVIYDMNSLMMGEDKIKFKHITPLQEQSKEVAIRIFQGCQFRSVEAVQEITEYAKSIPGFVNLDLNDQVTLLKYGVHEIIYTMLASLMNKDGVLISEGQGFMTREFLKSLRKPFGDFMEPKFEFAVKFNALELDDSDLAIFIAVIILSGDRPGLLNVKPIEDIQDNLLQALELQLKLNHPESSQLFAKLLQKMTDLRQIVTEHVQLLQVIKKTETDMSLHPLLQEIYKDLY
Experiment: ATG_hPPARg_XSP2: Attagene TRANS-FACTORIAL Multi-Species (XSP2) HepG2 Assay for human Peroxisome Proliferator-activated Receptor gamma (PPARg) (AID 2283829);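 also: actives raise reporter mRNA above DMSO so AC50 reflects PPARg activation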
Method in brief: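 HepG2 cells transiently transfected with GAL4-UAS reporter units driven by chimeric NR-Gal4 proteins; androgen receptor stimulated with 3 nM 6-alpha-fluorotestosterone and 1.5 nM norgestrel. After 24 h, reporter mRNA quantified by RT-PCR and capillary electrophoresis versus DMSO.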
For `CCCCc1ccc(O)cc1`, the AC50 was 100 µM (active). For `c1ccc2c(c1)Nc1ccccc1S2`, the AC50 was 22.2 µM (active) and 21.7 µM (active). With `O=S(=O)(c1ccc(O)cc1)c1ccc(O)cc1` the AC50 was 8.88 µM (active) and 28.6 µM (active). With `CCC(C)(C)c1ccc(O)cc1` the outcome was “inactive”. For `O=P(Oc1ccccc1)(Oc1ccccc1)Oc1ccccc1`, the AC50 was 4.79 µM (active). In the case of `CC(C)(C)c1ccc(O)cc1`, the outcome is reported as “inactive”.

Biological target: mouse Peroxisome Proliferator-activated Receptor gamma (PPARg), Pparg (gene 19016) (UniProt P37238)
Sequence (P37238 whole entry, looked up): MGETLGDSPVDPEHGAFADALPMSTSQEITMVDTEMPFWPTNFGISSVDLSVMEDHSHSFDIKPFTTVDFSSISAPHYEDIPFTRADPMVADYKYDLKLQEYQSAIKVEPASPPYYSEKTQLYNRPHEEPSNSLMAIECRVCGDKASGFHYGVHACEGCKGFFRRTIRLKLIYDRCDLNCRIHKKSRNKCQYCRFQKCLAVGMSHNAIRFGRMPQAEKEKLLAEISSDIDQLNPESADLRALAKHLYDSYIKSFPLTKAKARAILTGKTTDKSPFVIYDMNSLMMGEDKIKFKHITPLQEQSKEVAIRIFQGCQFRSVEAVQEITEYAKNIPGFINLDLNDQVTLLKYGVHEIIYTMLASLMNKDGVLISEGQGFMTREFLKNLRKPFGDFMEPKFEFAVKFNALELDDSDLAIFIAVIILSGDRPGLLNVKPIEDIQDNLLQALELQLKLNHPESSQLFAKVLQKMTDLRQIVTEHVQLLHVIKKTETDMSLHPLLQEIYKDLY
Experiment: ATG_mPPARg_XSP2: Attagene TRANS-FACTORIAL Multi-Species (XSP2) HepG2 Assay for mouse Peroxisome Proliferator-activated Receptor gamma (PPARg) (AID 2283830);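 also: hits are gains in reporter mRNA above DMSO so AC50 marks activation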
Method in brief: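 Multiplexed TRANS reporter readout: after 24 h chemical exposure of transfected HepG2 cells (with 3 nM 6-alpha-fluorotestosterone, 1.5 nM norgestrel present), RNA reverse-transcribed, amplified, 6-FAM-labelled and resolved by capillary electrophoresis; mouse PPARg-Gal4 induction scored against DMSO.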
With `CCCCc1ccc(O)cc1` the AC50 was 74.6 µM (active) and 93.5 µM (active). With `c1ccc2c(c1)Nc1ccccc1S2` the AC50 was 27.6 µM (active) and 21.1 µM (active). For `O=S(=O)(c1ccc(O)cc1)c1ccc(O)cc1`, the AC50 was 33.1 µM (active) and 63.1 µM (active). For `CCC(C)(C)c1ccc(O)cc1`, the outcome was “inactive”. For `O=P(Oc1ccccc1)(Oc1ccccc1)Oc1ccccc1`, the AC50 was 5.79 µM (active). For `CC(C)(C)c1ccc(O)cc1`, the outcome was “inactive”.

Biological target: Nuclear receptor subfamily 1 group I member 2 (Mus musculus) (UniProt O54915)
Sequence (O54915 whole entry, looked up): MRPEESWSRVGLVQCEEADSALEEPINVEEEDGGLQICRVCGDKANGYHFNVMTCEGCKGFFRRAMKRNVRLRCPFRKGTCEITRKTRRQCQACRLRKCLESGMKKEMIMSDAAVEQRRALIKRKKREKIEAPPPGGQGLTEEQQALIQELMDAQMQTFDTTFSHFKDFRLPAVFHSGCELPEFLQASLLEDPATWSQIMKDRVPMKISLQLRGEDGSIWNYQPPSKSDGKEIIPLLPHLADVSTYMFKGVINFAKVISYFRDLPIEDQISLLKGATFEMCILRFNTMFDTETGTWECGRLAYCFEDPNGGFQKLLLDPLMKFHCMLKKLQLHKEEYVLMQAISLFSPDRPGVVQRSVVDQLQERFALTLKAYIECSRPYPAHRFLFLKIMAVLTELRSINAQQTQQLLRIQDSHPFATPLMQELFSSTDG
Experiment: ATG_mPXR_XSP2: Attagene TRANS-FACTORIAL Multi-Species (XSP1) HepG2 Assay for mouse Pregnane X Receptor (PXR) (AID 2283831)
Method in brief: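 HepG2 cells transiently transfected with GAL4-UAS reporter units expressing chimeric NR-Gal4 proteins; 24 h compound exposure. Reporter mRNA quantified by RT-PCR and capillary electrophoresis fluorescence; gain of signal fitted against DMSO.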
For `CCCCc1ccc(O)cc1`, the outcome was “inactive”. In the case of `c1ccc2c(c1)Nc1ccccc1S2`, the AC50 is reported as 4.49 µM (active) and the outcome is reported as “inactive”. In the case of `O=S(=O)(c1ccc(O)cc1)c1ccc(O)cc1`, the outcome is reported as “inactive”. For `CCC(C)(C)c1ccc(O)cc1`, the outcome was “inactive”. With `O=P(Oc1ccccc1)(Oc1ccccc1)Oc1ccccc1` the AC50 was 0.303 µM (active).

Biological target: zebrafish Thyroid Hormone Receptor alpha (TRa), thraa (gene 30670) (UniProt Q98867)
Sequence (Q98867 whole entry, looked up, the tested form may be a part): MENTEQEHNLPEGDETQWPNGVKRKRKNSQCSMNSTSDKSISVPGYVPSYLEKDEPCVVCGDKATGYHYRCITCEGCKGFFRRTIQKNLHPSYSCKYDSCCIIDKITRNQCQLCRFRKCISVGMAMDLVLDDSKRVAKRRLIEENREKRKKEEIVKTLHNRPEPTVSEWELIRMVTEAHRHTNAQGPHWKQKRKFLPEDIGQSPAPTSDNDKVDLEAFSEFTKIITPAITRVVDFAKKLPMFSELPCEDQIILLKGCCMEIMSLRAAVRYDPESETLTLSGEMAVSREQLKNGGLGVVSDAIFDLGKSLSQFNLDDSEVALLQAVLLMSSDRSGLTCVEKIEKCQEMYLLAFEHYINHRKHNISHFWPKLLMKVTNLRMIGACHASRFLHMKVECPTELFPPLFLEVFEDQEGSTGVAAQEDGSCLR
Experiment: ATG_zfTRa_XSP2: Attagene TRANS-FACTORIAL Multi-Species (XSP1) HepG2 Assay for zebrafish Thyroid Hormone Receptor alpha (TRa) (AID 2283832);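 also: actives raise zebrafish TRa-Gal4 reporter transcript above DMSO baseline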
Method in brief: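 Multiplexed TRANS reporter format in HepG2; the medium also contained 3 nM 6-alpha-fluorotestosterone and 1.5 nM norgestrel. Reporter mRNA after 24 h read by RT-PCR and capillary electrophoresis, scored as induction over DMSO.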
For `CCCCc1ccc(O)cc1`, the outcome was “inactive”. For `c1ccc2c(c1)Nc1ccccc1S2`, the outcome was “inactive”. In the case of `O=S(=O)(c1ccc(O)cc1)c1ccc(O)cc1`, the outcome is reported as “inactive”. With `CCC(C)(C)c1ccc(O)cc1` the outcome was “inactive”. For `O=P(Oc1ccccc1)(Oc1ccccc1)Oc1ccccc1`, the outcome was “inactive”. With `CC(C)(C)c1ccc(O)cc1` the outcome was “inactive”.

Test system: zebrafish Peroxisome Proliferator-activated Receptor gamma (PPARg), gene 557037
Experiment: ATG_zfPPARg_XSP2: Attagene TRANS-FACTORIAL Multi-Species (XSP2) HepG2 Assay for zebrafish Peroxisome Proliferator-activated Receptor gamma (PPARg) (AID 2283833);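 also: reporter mRNA from a zebrafish PPARg GAL4 chimera measured by RT-PCR and capillary electrophoresis; actives increase reporter signal over DMSO so AC50 reflects activation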
Method in brief: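 HepG2 cells transiently transfected with multiplexed GAL4-UAS reporter units expressing chimeric NR-Gal4 receptors, dosed 24 h. Reporter mRNA quantified by RT-PCR, fluorescent labelling, HpaI digestion and capillary electrophoresis; gain of signal fitted against DMSO.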
In the case of `CCCCc1ccc(O)cc1`, the outcome is reported as “inactive”. With `c1ccc2c(c1)Nc1ccccc1S2` the outcome was “inactive”. In the case of `CCC(C)(C)c1ccc(O)cc1`, the AC50 is reported as 165 µM (active) and 100 µM (active). In the case of `O=P(Oc1ccccc1)(Oc1ccccc1)Oc1ccccc1`, the AC50 is reported as 9.78 µM (active). In the case of `CC(C)(C)c1ccc(O)cc1`, the outcome is reported as “inactive”.

Test system: turtle Thyroid Hormone Receptor, alpha (TRa), gene 101949057
Experiment: ATG_trTRa_XSP2: Attagene TRANS-FACTORIAL Multi-Species (XSP1) HepG2 Assay for turtle Thyroid Hormone Receptor, alpha (TRa) (AID 2283834);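 also: hits raise reporter mRNA over the DMSO baseline so AC50 marks activators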
Method in brief: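 HepG2 cells transiently transfected with GAL4-UAS reporter units for chimeric turtle TRa-Gal4; mRNA measured 24 h after dosing by RT-PCR and capillary electrophoresis fluorescence, gain of signal fitted against DMSO.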
With `c1ccc2c(c1)Nc1ccccc1S2` the outcome was “inactive”. In the case of `O=S(=O)(c1ccc(O)cc1)c1ccc(O)cc1`, the outcome is reported as “inactive”. In the case of `O=P(Oc1ccccc1)(Oc1ccccc1)Oc1ccccc1`, the outcome is reported as “inactive”. For `CC(C)(C)c1ccc(O)cc1`, the outcome was “inactive”.

Test system: not listed separately
Experiment: ATG_M_61_XSP2: Attagene TRANS-FACTORIAL Multi-Species (XSP2) HepG2 Assay for M61 Transcription Factor (Internal Marker) (AID 2283835; active = hit-call score of the fitted dose curve at least 0.9, where 1 is the maximum; inactive = score below 0.9;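 also: reporter mRNA of an internal background marker read by RT-PCR and capillary electrophoresis; active means a rise in signal above the DMSO baseline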)
Method in brief: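 Signal was mRNA induction detected as fluorescence after RT-PCR and capillary electrophoresis, analysed in the gain direction with DMSO as baseline. HepG2 cells transiently carrying reporter constructs received chemicals for 24 h.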
With `CCCCc1ccc(O)cc1` the outcome was “inactive”. In the case of `c1ccc2c(c1)Nc1ccccc1S2`, the outcome is reported as “inactive”. With `O=S(=O)(c1ccc(O)cc1)c1ccc(O)cc1` the outcome was “inactive”. For `O=P(Oc1ccccc1)(Oc1ccccc1)Oc1ccccc1`, the outcome was “inactive”. For `CC(C)(C)c1ccc(O)cc1`, the outcome was “inactive”.

Biological target: zebrafish Thyroid Hormone Receptor beta (TRb), thrb (gene 30607) (UniProt Q9PVE4)
Sequence (Q9PVE4 whole entry, looked up): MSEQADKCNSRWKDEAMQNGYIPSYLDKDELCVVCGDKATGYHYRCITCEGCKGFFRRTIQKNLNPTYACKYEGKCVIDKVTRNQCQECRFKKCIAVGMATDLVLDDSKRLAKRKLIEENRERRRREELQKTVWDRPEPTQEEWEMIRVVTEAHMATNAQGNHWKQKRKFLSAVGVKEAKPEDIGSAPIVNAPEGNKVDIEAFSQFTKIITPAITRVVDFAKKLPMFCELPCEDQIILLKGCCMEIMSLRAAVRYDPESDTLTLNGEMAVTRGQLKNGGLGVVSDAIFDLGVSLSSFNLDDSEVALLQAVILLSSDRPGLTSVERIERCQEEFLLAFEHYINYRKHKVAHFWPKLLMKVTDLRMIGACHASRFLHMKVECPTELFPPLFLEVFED
Experiment: ATG_zfTRb_XSP2: Attagene TRANS-FACTORIAL Multi-Species (XSP1) HepG2 Assay for zebrafish Thyroid Hormone Receptor beta (TRb) (AID 2283836)
Method in brief: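 Multiplexed trans-activation in HepG2 cells, 24 h treatment, with reporter mRNA read by RT-PCR and capillary electrophoresis. Gain-of-signal against DMSO.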
With `CCCCc1ccc(O)cc1` the outcome was “inactive”. In the case of `c1ccc2c(c1)Nc1ccccc1S2`, the outcome is reported as “inactive”. For `O=S(=O)(c1ccc(O)cc1)c1ccc(O)cc1`, the outcome was “inactive”. With `CCC(C)(C)c1ccc(O)cc1` the outcome was “inactive”. For `O=P(Oc1ccccc1)(Oc1ccccc1)Oc1ccccc1`, the outcome was “inactive”. With `CC(C)(C)c1ccc(O)cc1` the outcome was “inactive”.

Test system: not listed separately
Experiment: ATG_XTT_Cytotoxicity_XSP2: Cytotoxicity Assessment in the Attagene TRANS-FACTORIAL Multi-Species (XSP2) HepG2 Assay (AID 2283837)
Method in brief: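 XTT-based cell number read-out in human HepG2 liver cells carrying transfected reporter units, measured 24 h after chemical dosing. Activity is signal loss versus DMSO baseline.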
For `CCCCc1ccc(O)cc1`, the outcome was “inactive”. For `c1ccc2c(c1)Nc1ccccc1S2`, the outcome was “inactive”. For `O=S(=O)(c1ccc(O)cc1)c1ccc(O)cc1`, the outcome was “inactive”. For `CCC(C)(C)c1ccc(O)cc1`, the outcome was “inactive”.

Biological target: human Thyroid hormone Receptor alpha (TRa), THRA (gene 7067) (UniProt P10827)
Sequence (P10827 whole entry, looked up): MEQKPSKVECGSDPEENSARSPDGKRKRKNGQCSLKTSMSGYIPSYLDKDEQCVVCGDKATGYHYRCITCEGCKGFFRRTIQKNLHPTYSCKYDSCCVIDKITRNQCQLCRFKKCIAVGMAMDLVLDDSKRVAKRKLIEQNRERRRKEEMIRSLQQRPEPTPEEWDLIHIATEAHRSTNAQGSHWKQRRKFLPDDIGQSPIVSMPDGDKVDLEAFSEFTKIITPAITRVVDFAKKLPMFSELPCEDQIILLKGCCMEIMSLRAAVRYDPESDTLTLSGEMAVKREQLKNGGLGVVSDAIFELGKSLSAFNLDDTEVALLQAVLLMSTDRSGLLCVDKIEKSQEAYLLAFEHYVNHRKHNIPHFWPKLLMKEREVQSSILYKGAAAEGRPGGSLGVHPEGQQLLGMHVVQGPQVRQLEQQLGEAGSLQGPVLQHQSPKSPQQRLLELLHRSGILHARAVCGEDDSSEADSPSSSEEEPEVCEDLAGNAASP
Experiment: ATG_hTRa_XSP2: Attagene TRANS-FACTORIAL Multi-Species (XSP2) HepG2 Assay for human Thyroid hormone Receptor alpha (TRa) (AID 2283838)
Method in brief: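 Gain-of-signal in reporter mRNA, relative to DMSO, after 24 h dosing of transfected HepG2; quantitation by RT-PCR fragment analysis on capillary electrophoresis.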
In the case of `CCCCc1ccc(O)cc1`, the outcome is reported as “inactive”. With `c1ccc2c(c1)Nc1ccccc1S2` the outcome was “inactive”. For `O=S(=O)(c1ccc(O)cc1)c1ccc(O)cc1`, the outcome was “inactive”.

Biological target: frog Thyroid hormone Receptor alpha (TRa), thra-a (gene 397942) (UniProt P15204)
Sequence (P15204 whole entry, looked up): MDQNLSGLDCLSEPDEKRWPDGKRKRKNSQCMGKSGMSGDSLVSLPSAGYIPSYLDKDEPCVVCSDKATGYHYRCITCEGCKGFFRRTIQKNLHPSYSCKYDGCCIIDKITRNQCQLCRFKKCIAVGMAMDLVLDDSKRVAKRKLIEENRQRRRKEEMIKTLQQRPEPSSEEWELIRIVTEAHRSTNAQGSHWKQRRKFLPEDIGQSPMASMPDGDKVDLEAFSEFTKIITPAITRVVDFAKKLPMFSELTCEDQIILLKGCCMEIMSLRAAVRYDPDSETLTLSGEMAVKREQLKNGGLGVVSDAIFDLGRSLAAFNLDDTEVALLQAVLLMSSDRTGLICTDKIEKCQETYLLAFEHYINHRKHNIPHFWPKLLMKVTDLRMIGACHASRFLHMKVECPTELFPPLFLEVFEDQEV
Experiment: ATG_frTRa_XSP2: Attagene TRANS-FACTORIAL Multi-Species (XSP2) HepG2 Assay for frog Thyroid hormone Receptor alpha (TRa) (AID 2283839);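 as to AC50: AC50 reflects induction of frog TRa-driven reporter mRNA above DMSO baseline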
Method in brief: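 HepG2 transiently transfected with multiplexed GAL4-UAS reporters driven by frog TRa-Gal4 chimeras; 24 h chemical exposure. Reporter mRNA quantified by RT-PCR, FAM labelling, HpaI digestion and capillary electrophoresis; gain of signal versus DMSO.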
In the case of `c1ccc2c(c1)Nc1ccccc1S2`, the outcome is reported as “inactive”. For `O=S(=O)(c1ccc(O)cc1)c1ccc(O)cc1`, the AC50 was 100 µM (active). In the case of `CCC(C)(C)c1ccc(O)cc1`, the outcome is reported as “inactive”. With `CC(C)(C)c1ccc(O)cc1` the outcome was “inactive”.

Biological target: human Thyroid hormone Receptor beta (TRb), THRB (gene 7068) (UniProt P10828)
Sequence (P10828 whole entry, looked up): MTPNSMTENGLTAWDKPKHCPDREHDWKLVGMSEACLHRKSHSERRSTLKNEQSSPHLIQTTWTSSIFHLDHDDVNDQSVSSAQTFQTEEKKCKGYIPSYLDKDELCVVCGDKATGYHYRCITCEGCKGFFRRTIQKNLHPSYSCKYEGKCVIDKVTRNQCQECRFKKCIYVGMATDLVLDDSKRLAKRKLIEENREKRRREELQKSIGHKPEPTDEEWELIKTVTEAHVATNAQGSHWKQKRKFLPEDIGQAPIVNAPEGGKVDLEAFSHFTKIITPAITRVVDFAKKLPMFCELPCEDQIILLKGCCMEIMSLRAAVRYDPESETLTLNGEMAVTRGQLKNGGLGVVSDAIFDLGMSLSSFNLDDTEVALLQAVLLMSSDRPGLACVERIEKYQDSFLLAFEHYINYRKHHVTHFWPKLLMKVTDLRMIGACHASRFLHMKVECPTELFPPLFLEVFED
Experiment: ATG_hTRb_XSP2: Attagene TRANS-FACTORIAL Multi-Species (XSP2) HepG2 Assay for human Thyroid hormone Receptor beta (TRb) (AID 2283840);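 also: actives raise reporter mRNA so potency reflects agonist-like gain of signal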
Method in brief: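 HepG2 transiently transfected with a multi-species panel including a human TRb–Gal4 chimera driving Gal4-UAS reporters; medium contained 3 nM 6-alpha-fluorotestosterone and 1.5 nM norgestrel. 24 h dosing; RT-PCR/capillary electrophoresis readout; positive-direction fit vs DMSO.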
In the case of `CCCCc1ccc(O)cc1`, the AC50 is reported as 31 µM (active) and the outcome is reported as “inactive”. In the case of `c1ccc2c(c1)Nc1ccccc1S2`, the outcome is reported as “inactive”. With `O=S(=O)(c1ccc(O)cc1)c1ccc(O)cc1` the outcome was “inactive”. With `CCC(C)(C)c1ccc(O)cc1` the outcome was “inactive”.

Test system: Sodium/Iodide Symporter (NIS), SLC5A5 (gene 6528)
Experiment: CPHEA_Stoker_NIS_Inhibition_RAIU: CPHEA's Radioactive Iodide Uptake (RAIU) Assay for Sodium/Iodide Symporter (NIS) Inhibition, Stoker and Laws Labs (AID 2283841)
Method in brief: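 hNIS-HEK293T-EPA cells incubated 2 h at room temperature with compound (0.001–100 uM, 0.5% DMSO) and 329 pM final 125I in HBSS/10 mM HEPES, pH 7.4. Intracellular 125I counted; normalised to DMSO maximal uptake, triplicate, three biological replicates.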
In the case of `CC(C)(C)N(NC(=O)c1ccc(Cl)cc1)C(=O)c1ccccc1`, the outcome is reported as “inactive”. In the case of `ClC1=C(Cl)C2(Cl)C3C(Cl)C(Cl)CC3C1(Cl)C2(Cl)Cl` (configuration not stated), the outcome is reported as “inactive”. In the case of `CCCCc1ccc(O)cc1`, the outcome is reported as “inactive”. In the case of `O=NN1CCCC1`, the outcome is reported as “inactive”. With `c1ccc2c(c1)sc1ccccc12` the outcome was “inactive”. For `COC(=O)C(F)(F)C(F)(F)OC(F)(C(F)(F)F)C(F)(F)OC(F)=C(F)F` (configuration not stated), the outcome was “inactive”. In the case of `CCOP(=S)(OCC)SCSCC`, the outcome is reported as “inactive”. In the case of `O=P(OCC(Br)CBr)(OCC(Br)CBr)OCC(Br)CBr` (configuration not stated), the outcome is reported as “inactive”. In the case of `OCC(F)(F)OC(F)(F)C(F)(F)OC(F)(F)C(F)(F)OC(F)(F)CO`, the outcome is reported as “inactive”. With `CCOP(=S)(Oc1ccc([N+](=O)[O-])cc1)c1ccccc1` (configuration not stated) the outcome was “inactive”. For `CCCCC(CC)COP(=O)(Oc1ccccc1)Oc1ccccc1` (configuration not stated), the outcome was “inactive”. For `O=c1ssc(Cl)c1Cl`, the AC50 was 9.92 µM (active). In the case of `O=P(Oc1ccccc1)(Oc1ccccc1)Oc1ccccc1`, the AC50 is reported as 50 µM (active). With `CC(C)(C)c1ccc(O)cc1` the outcome was “inactive”. For `OCC(F)(F)OC(F)(F)C(F)(F)OC(F)(F)C(F)(F)OC(F)(F)F`, the outcome was “inactive”. For `CO/N=C(/C(=O)OC)c1ccccc1COc1ccccc1C`, the AC50 was 7.83 µM (active). For `O=S(=O)(F)C(F)(F)C(F)(F)C(F)(F)C(F)(F)C(F)(F)C(F)(F)C(F)(F)C(F)(F)F`, the outcome was “inactive”.
